# Measured values from the supplement of paper PMC7411640.
# Counter-ions that a name gives are not always drawn.
# System: MDA-MB-468
# Test: phospho-S6 immunofluorescence (DAPI-normalised), per-plate z-score; higher = higher phospho-S6 signal (less pathway suppression)
# Conditions: co-treatment: lapatinib 1 uM; 24 h
# Experimental: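 GPCR-targeted compound library (MedChemExpress HY-L006) tested on MDA-MB-468 PTEN-null TNBC cells in 384-well plates at 0.1, 1 or 10 uM, combined with vehicle, GDC0941 450 nM or lapatinib 1 uM, for 24 h. Phospho-S6 (S240/244) immunofluorescence normalised to DAPI and expressed as a per-plate z-score; values are the mean of biological triplicates.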
row,SMILES,phospho-S6 immunofluorescence (z-score)
1,C(=C\c1ccccc1)/CN1CCN(C(c2ccccc2)c2ccccc2)CC1 [Cinnarizine] (compound 10 µM),0.22
2,COc1cc2c(cc1OC)CN(C(=O)[C@@H](NCc1ccncc1)C(C)(C)C)CC2 (compound 10 µM),0.87
3,CCN(CC)CCNC(=O)c1cc(Cl)c(N)cc1OC [Metoclopramide (hydrochloride hydrate)] (compound 10 µM),0.77
4,CN(C)CCOC(c1ccccc1)c1ccccc1 [Diphenhydramine (hydrochloride)] (compound 10 µM),-0.09
5,CNC(=O)c1cnn(-c2nc(N)c3ncn([C@@H]4O[C@H](CO)[C@@H](O)[C@H]4O)c3n2)c1 [Regadenoson] (compound 10 µM),1.71
6,C[C@](N)(Cc1ccc(O)c(O)c1)C(=O)O (compound 10 µM),0.11
7,O=C(O[C@H]1CN2CCC1CC2)N1CCc2ccccc2[C@@H]1c1ccccc1 [Solifenacin (hydrochloride)] (compound 10 µM),1.12
8,C[C@H](Cc1cc2c(c(C(N)=O)c1)N(CCCO)CC2)NCCOc1ccccc1OCC(F)(F)F [Silodosin] (compound 10 µM),-0.02
9,CC(=O)N[C@H](Cc1ccc2ccccc2c1)C(=O)N[C@H](Cc1ccc(Cl)cc1)C(=O)N[C@H](Cc1cccnc1)C(=O)N[C@@H](CO)C(=O)N(C)[C@@H](Cc1ccc(O)cc1)C(=O)N[C@H](CC(N)=O)C(=O)N[C@@H](CC(C)C)C(=O)N[C@@H](CCCCNC(C)C)C(=O)N1CCC[C@H]1C(=O)N[C@H](C)C(N)=O [Abarelix] (compound 10 µM),0.65
